Compound activity from PubChem.
This is a sample that favours compounds with a hit; in the whole collection about 28% have one here.
CYP2C9 inhib: blockers of cytochrome P450 2C9 activity – biochemical, luminescence, ADME assay, primary screen; P11712; CYP2C9 Supersomes, luciferin-H conversion; inhibition, % at 5 µM; 96,000 compounds, 20% hits; AID 777, 2007;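 active means blocking of liver enzyme CYP2C9 beyond about 50% at 5 µM, limit read from the data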
CYP2C9 activ: human CYP2C9 activators, primary screen, biochemical, luminescence. Cytochrome P450 2C9 (Homo sapiens), P11712. recombinant CYP2C9, luciferin-H conversion; hits give high values; factor 1 = untreated enzyme, 0 = blocked. activation factor at 5 µM. 96,000 compounds, 1.4% hits. AID 1024, 2008;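 active means activation factor of 2 or more for CYP2C9 at a 5 µM dose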
PLK1 PBD inh: Plk1 polo box domain binding inhibitors, primary screen, biochemical, fluorescence polarization; Serine/threonine-protein kinase PLK1 (Homo sapiens), P53350; AID 693, 2007; 97,000 compounds, 0.13% hits; Plk1 PBD phosphopeptide binding; inhibition, %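 (tested at about 20 µM)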; in the data active means inhibition above about 34%, passing the limit was not always enough
CYP2C19 activ: human CYP2C19 activators, primary screen, biochemical, luminescence; Cytochrome P450 2C19 (Homo sapiens), P33261; recombinant CYP2C19, luciferin-H EGE luminescence; hits give high values; 0 = fully inhibited enzyme, 1 = untreated enzyme; activation factor at 5 µM; 96,000 tested, under 10 active; AID 1025, 2008;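 active means activation factor of at least 2 at 5 µM in the primary screen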
Target sequence (P33261 whole entry, looked up): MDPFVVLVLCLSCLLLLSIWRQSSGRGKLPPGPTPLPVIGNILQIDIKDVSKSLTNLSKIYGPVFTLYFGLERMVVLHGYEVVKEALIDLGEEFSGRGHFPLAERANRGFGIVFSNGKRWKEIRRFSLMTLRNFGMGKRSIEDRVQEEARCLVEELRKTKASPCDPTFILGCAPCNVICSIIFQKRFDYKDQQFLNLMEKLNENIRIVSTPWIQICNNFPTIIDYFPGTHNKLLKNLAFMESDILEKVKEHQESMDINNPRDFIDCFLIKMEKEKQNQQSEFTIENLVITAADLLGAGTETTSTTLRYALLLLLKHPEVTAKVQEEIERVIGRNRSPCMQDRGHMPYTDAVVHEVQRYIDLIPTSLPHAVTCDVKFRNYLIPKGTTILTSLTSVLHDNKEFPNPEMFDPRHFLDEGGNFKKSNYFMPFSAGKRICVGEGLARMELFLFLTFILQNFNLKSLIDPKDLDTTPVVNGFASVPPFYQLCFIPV
CYP2C19 inh: blockers of cytochrome P450 2C19 activity – biochemical, luminescence, ADME assay, primary screen. P33261. CYP2C19 Supersomes, luciferin-H EGE luminescence, 30 min. inhibition, % at 5 µM. 96,000 compounds, 21% hits. AID 778, 2007;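 active means CYP2C19 inhibition above a set limit at 5 µM in the primary screen, cut at about 50% in these data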
PLK1 kinase inh: human PLK1 kinase inhibitors, primary screen, biochemical, TR-FRET. recombinant PLK1 kinase, TR-FRET peptide phosphorylation. Serine/threonine-protein kinase PLK1 (Homo sapiens), P53350. 97,000 compounds, 0.53% hits. inhibition, % at 10 µM;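 active means inhibition of 50% or more in the single-concentration screen; inactive means inhibition below 50%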
Of the large screens only hits and unclear results are named; the others gave an inactive call.

COc1ccc2c(Cl)c(C(=O)NN)sc2c1	CYP2C9 inhib 56, CYP2C19 inh 82
CCOc1ccc(NC(=O)CSc2nnc(-c3ccoc3C)n2CC2CCCO2)cc1 (stereo not given)	none (no result: CYP2C9 inhib, CYP2C9 activ, CYP2C19 activ, CYP2C19 inh)
CS(=O)(=O)N1CCN(C(=O)c2ccccc2)C1	none
CCOCCCNC(=O)CCNC(=O)c1cc(OC)c(OC)c(OC)c1	none
COc1ccc(CCNC(=O)NC23CC4CC(CC(C4)C2)C3)cc1	CYP2C19 inh 52.6
CCOC(=O)C1CCN(CC(=O)Nc2cc(C)nn2-c2nc3ccccc3s2)CC1	none
Brc1ccc(Oc2ncc(CN3CCOCC3)s2)cc1	CYP2C19 inh 80
CCOC(=O)c1ccc(NC(=O)Nc2ccc(OC)c(OC)c2)cc1	PLK1 kinase inh 51
CCN(CCO)C(=O)C12CCC(C)(C(=O)C1)C2(C)C (stereo not given)	none
CCn1c(C(c2ccccc2)c2ccccc2)n[nH]c1=S	CYP2C9 inhib 82
O=C1CN(C(=O)COC(=O)c2ccccc2NCc2ccco2)c2ccccc2N1	CYP2C19 inh 56
CCn1c(SCC(=O)Nc2cc(C)on2)nnc1-c1ccc(S(=O)(=O)N2CCN(C)CC2)cc1	none
c1ccc(-n2c(SCC3CCCCO3)nnc2-c2cccs2)cc1 (stereo not given)	none
O=C(CC1CCCCC1)c1c(O)c2ccccc2oc1=O	none
Cc1nn(C(C)(C)C)c(OC(=O)c2ccco2)c1Sc1ccccc1	CYP2C9 inhib 61
O=C1c2ccccc2S(=O)(=O)N1CCOc1ccccc1	CYP2C19 inh 97.8
COc1ccccc1N(CC(=O)NCc1ccccn1)S(C)(=O)=O	none
COc1ccc(NC(=O)c2ccc(COc3ccccc3OC)o2)cc1OC	none
NC(=O)c1cc2n(n1)C(C(F)(F)F)CC(c1ccco1)N2 (stereo not given)	none
COC(=O)c1ccccc1NC(=O)c1noc2c1CC(C(C)(C)C)CC2 (stereo not given)	none
CCn1cc(C(=O)OCC(=O)Nc2ccc(S(=O)(=O)N3CCCC3)cc2)c(=O)c2ccc(C)nc21	CYP2C9 inhib 68
Cc1cc(N2CCN(c3nnnn3-c3ccccc3)CC2)n2ncnc2n1	CYP2C19 inh 66 (no result: PLK1 PBD inh, PLK1 kinase inh)
O=C(Nc1ccccc1)N1CCc2ccccc2C1	none (no result: CYP2C9 inhib, CYP2C9 activ, CYP2C19 activ, CYP2C19 inh)
Cc1nnc(-n2cnc3ccccc32)c2ccccc12	none
CCOc1ccc(OCC)c(NC(=O)Nc2ccc3c(c2)N(C)C(=O)CS3)c1	CYP2C19 inh 58
COc1ccc(F)c(C2C(C#N)=C(N)Oc3n[nH]c(C(C)(C)C)c32)c1 (stereo not given)	CYP2C19 inh 70
C=CCn1c(=O)c2ccccc2n2c(SCc3cc(=O)n4ccsc4n3)nnc12	none
CCc1ccc(C(=O)COC(=O)c2cccc(N3C(=O)c4c(C)nc5ccccc5c4C3=O)c2)cc1	none
COC(=O)c1cc(C)sc1NC(=O)c1cccnc1	none
CCOC(=O)C1CCN(C(=S)Nc2cc(OC)c(OC)cc2C(=O)OC)CC1	CYP2C19 inh 100
CNc1nc(OCC(F)(F)F)nc(N2CCN(C34CC5CC(CC(C5)C3)C4)CC2)n1	none (no result: CYP2C9 inhib, CYP2C9 activ, CYP2C19 activ, CYP2C19 inh)
Cc1cccc(C(=O)N2CCCCCC2)c1	CYP2C19 inh 52
O=C(Nc1ccc2c(c1)OCO2)C1Cc2ccccc2CN1S(=O)(=O)c1cccs1 (stereo not given)	CYP2C9 inhib 72, CYP2C19 inh 56
Cc1nc(NCCc2ccccc2F)c(C#N)c(C)c1[N+](=O)[O-]	CYP2C9 inhib 68
CCCn1c(SCCc2ccccc2)nc2c1c(=O)[nH]c(=O)n2C	CYP2C9 inhib 58.6, CYP2C19 inh 50.2 (no result: PLK1 PBD inh, PLK1 kinase inh)
NC(=O)CC12CC3CC(C1)CC(CC(N)=O)(C3)C2	none
CCOC(=O)C1=C(C)N=C2SC(C)C(=O)N2C1c1ccc(OC(C)=O)c(OC)c1 (stereo not given)	none (no result: CYP2C9 inhib, CYP2C9 activ, CYP2C19 activ, CYP2C19 inh)
O=C(CSc1ncn[nH]1)Nc1ccccc1Sc1ccc(Cl)cc1	CYP2C9 inhib 93, CYP2C19 inh 98
COc1ccc(N2C(N)=C(C#N)C(c3cccnc3)C3=C2CC(C)(C)CC3=O)cc1 (stereo not given)	CYP2C9 inhib 56
COc1ccc(C(=O)O)cc1Nc1cc(C)nc2ncnn12	none
C=CCn1c(Cc2nc3ccccc3[nH]2)n[nH]c1=S	CYP2C19 inh 76
COc1ccc(S(=O)(=O)N2CCN(CC(=O)Nc3ccc(F)c(F)c3)CC2)cc1	CYP2C9 activ 2.2, CYP2C19 inh 70
C(=N\N1CCN(C2c3ccccc3-c3ccccc32)CC1)/c1ccccn1	none
O=S(=O)(Nc1cccc(C(F)(F)F)c1)c1cnc[nH]1	CYP2C9 inhib 100, CYP2C19 inh 98 (no result: PLK1 PBD inh, PLK1 kinase inh)
COc1ccc(-n2cnnc2SCc2ncc(-c3ccccc3)o2)cc1	CYP2C19 inh 66
COc1ccc(C2=CC(c3cc(OC)c(OC)c(OC)c3)NC(=S)N2)cc1 (stereo not given)	CYP2C9 inhib 94, CYP2C19 inh 74
CC(=O)N(CCC(c1ccccc1)c1ccco1)Cc1cccs1 (stereo not given)	none
COc1ccnc(Oc2ccccc2)c1C#N	none
COC(=O)Nc1ccc(S(=O)(=O)N2CCCC(C(=O)Nc3cccc4c3OCCO4)C2)cc1 (stereo not given)	CYP2C9 inhib 83.1, CYP2C19 inh 63.9
O=C(Cc1coc2ccc3ccccc3c12)NCc1ccccc1	CYP2C9 activ 2.8, CYP2C19 inh 86.2
COc1ccc2[nH]c(=O)c(C(c3nnnn3C3CCCC3)N(C)C3CCCCC3)cc2c1 (stereo not given)	none
CNC(=O)CN(c1ccc(OC)cc1)S(=O)(=O)c1ccc(F)cc1	none (no result: CYP2C9 inhib, CYP2C9 activ, CYP2C19 activ, CYP2C19 inh)
Cc1cc(NC(=O)CSc2nnc(-c3ccc4c(c3)OCCO4)o2)no1	none
COc1cc(C(=O)NCc2nnc(SCC(=O)NCc3ccccc3)o2)cc(OC)c1OC	none
COc1ccc(CNC(=O)C(c2ccncc2)N(C(=O)Cc2cccs2)c2cccc(C)c2)cc1 (stereo not given)	CYP2C19 inh 70.4
O=C(O)CCC(=O)N1CCN(c2ccc(C(=O)c3ccc(F)cc3)cc2)CC1	none
CCC(=O)NC(=S)Nc1ccccc1C(F)(F)F	none (no result: CYP2C9 inhib, CYP2C9 activ, CYP2C19 activ, CYP2C19 inh)
CC(C)Nc1nc(NC(C)C)nc(N(C#N)CCOc2ccc(Cl)cc2Cl)n1	none (no result: CYP2C9 inhib, CYP2C9 activ, CYP2C19 activ, CYP2C19 inh)
O=C(COc1ccccc1Cl)N1CCN(c2ccc([N+](=O)[O-])c(N3CCCCC3)c2)CC1	CYP2C9 inhib 84.2, CYP2C19 inh 59.1
